Experimental data from PubChem BioAssay (Tox21).
Inconclusive results are not listed. Entries that show only a call come without a potency. Some compounds were tested as several samples or in several runs, with calls that do not always agree. The source made the active and inactive calls. Unless noted, calls follow the shape of the full dose curve.

Columns and labels:
[1] = Nuclear factor erythroid 2-related factor 2/antioxidant responsive element (Nrf2/ARE) small molecule agonists: qHTS cell viability counter screen in human keratinocytes (AID 1919968; active = well fitted curve in the direction sought with a large enough effect in the repeat runs; an effect the other way counts as inactive or inconclusive; also: nearly all actives have a fitted effect of over 55% in size)
Outline: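 Cells of the KeratinoSens line were plated at 1,500 per well and left for 5 h before compound transfer from DMSO stocks. After a 23 h incubation (37 C, 5% CO2), CellTiter-Fluor was added. Signal was taken as fluorescence intensity 1 h later.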

[2] = Nuclear factor erythroid 2-related factor 2/antioxidant responsive element (Nrf2/ARE) small molecule agonists: luciferase reporter gene qHTS assay in human keratinocytes (AID 1919969); also: nearly all actives have a fitted effect of over 35% in size; also: potency is read from the fitted curve at half-maximal effect
[3] = target: Gonadotropin-releasing hormone receptor (Homo sapiens) (UniProt P30968); assay: Human gonadotropin-releasing hormone receptor (GnRHR) small molecule agonists, calcium flux assay in GnRHR-HEK293 cells (AID 1920063); also: nearly all actives have a fitted effect of over 35% in size
Outline: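 Compounds dissolved in DMSO are pin-transferred onto dye-loaded GnRHR-HEK293 cells, which were seeded 18 h before at 37 C/5% CO2. Calcium signal is read as fluorescence intensity at 1 s intervals for 3 min.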

[4] = target: KiSS-1 receptor (Homo sapiens) (UniProt Q969F8); assay: Human kisspeptin (KISS1R) small molecule agonists, calcium flux assay in KISS1R-HEK293 cells (AID 1920064; active = well fitted curve in the direction sought with a large enough effect in the repeat runs; an effect the other way counts as inactive or inconclusive)
Outline: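 Cell line: HEK293, stable human KISS1R. Dye loading 1 h at 37 C after 18 h culture. Read: kinetic fluorescence, 480/540 nm, 3 min at 1 s intervals.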

[5] = G protein-coupled receptor (GPCR) small molecule agonists, calcium flux assay: HEK293 wild type cell line counter screen (AID 1920065)
Outline: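 Tox21 10K compounds, 15 concentrations each in triplicate, pin-transferred in DMSO onto dye-loaded cells; kinetic read at 480/540 nm for 3 min, 1 s intervals.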

[6] = p53 small molecule agonists, cell-based qHTS assay with human liver microsomes: qHTS cell viability counter screen (AID 1963579); also: nearly all actives have a fitted effect of over 45% in size
Outline: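 Seed p53RE-bla cells at 4,000 per well; incubate 5 h at 37 C; add compound, human liver microsomes and NADPH; incubate 16 h at 37 C; add CellTiter-Glo; after 30 min at room temperature, read luminescence.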

[7] = p53 small molecule agonists, cell-based qHTS assay with rat liver microsomes: qHTS cell viability counter screen (AID 1963580); also: nearly all actives have a fitted effect of over 45% in size; also: potency is read from the fitted curve at half-maximal effect
Outline: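 After the beta-lactamase ratio was read, CellTiter-Glo was added to the same wells and luminescence measured at 30 min; cells had been treated 16 h at 37 C with compounds, rat liver microsomes and NADPH (0.5 mg/mL final each).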

[8] = p53 small molecule agonists, cell-based qHTS assay: qHTS cell viability counter screen (AID 1963581); also: nearly all actives have a fitted effect of over 45% in size
Outline: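 ATP content measured by luminescence in HCT-116 p53RE-bla cells treated 16 h at 37 C, same wells as the reporter screen.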

[9] = cAMP Responsive Elements (CRE) small molecule agonists, cell-based qHTS assay (AID 1963590)
Outline: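 HEK 293T cells stably bearing CRE-bla were plated at 2,000 cells per well and rested 18 h. Compounds, positive controls or DMSO were added for 3 h at 37 C. LiveBLAzer B/G substrate was then loaded for 2 h at room temperature.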

[10] = cAMP Responsive Elements (CRE) small molecule antagonists, cell-based qHTS assay (AID 1963591; active = well fitted inhibition curve with a large enough effect in the signal ratio in the repeat runs, not every such curve was filed as active; the % refers to the signal ratio)
Outline: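 First, CRE-bla HEK293T cells settled 18 h at 37 C. Next, compound and 0.25 uM final NKH477 were applied for 3 h. Last, LiveBLAzer B/G substrate was loaded for 2 h at room temperature.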

[11] = target: Beta-2 adrenergic receptor (Homo sapiens) (UniProt P07550); assay: Adrenergic beta2 receptor (ADRB2) small molecule antagonists, cell-based qHTS assay (AID 1963592); also: series mostly up to about 92 µM; nearly all actives have a fitted effect of over 50% in size
Outline: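 Assay format: CHO-ADRB2 cells, 18-20hr seeding at 37C/5% CO2, then compound plus 1nM isoproterenol agonist mix for 0.5hr RT. Homogeneous time-resolved fluorescence cAMP detection after 1hr, expressed as 665/615 nm ratio.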

[12] = target: Beta-2 adrenergic receptor (Homo sapiens) (UniProt P07550); assay: Adrenergic beta2 receptor (ADRB2) small molecule agonists, cell-based qHTS assay (AID 1963593);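 also: CHO cells stably overexpressing human ADRB2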
Outline: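 CHO cells stably over-expressing ADRB2 were plated overnight at 37C, then dosed with compounds plus a stimulation mix containing 100uM IBMX and 25uM Ro-20-1724 for 0.5hr at room temperature. cAMP was measured by HTRF competition, 1hr.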

[13] = target: D(2) dopamine receptor (Homo sapiens) (UniProt P14416); assay: Dopamine D2 receptor (DRD2) small molecule agonists, cell-based qHTS assay (AID 1963594); also: nearly all actives have a fitted effect of over 35% in size
Outline: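 HEK293 cells stably expressing human DRD2, pre-treated with PDE inhibitor Ro20-1724 (0.1 mM final) and compound 10 min at room temperature, then stimulated with NKH477 (200nM […]) for 30 min. cAMP read by HTRF (665/620 nm).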

[14] = target: D(2) dopamine receptor (Homo sapiens) (UniProt P14416); assay: Dopamine D2 receptor (DRD2) small molecule antagonists, cell-based qHTS assay (AID 1963595; active = well fitted inhibition curve with a large enough effect in the signal ratio in the repeat runs, with a control signal flat; the % refers to the signal ratio; also: potency is read from the fitted curve at half-maximal effect)
Outline: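 Stable D2 receptor HEK293 line, 24 h after seeding. Compound preincubated 10 min, then quinpirole (12 nM) with forskolin analogue NKH477 (200 nM), 30 min, room temperature. Detection by time-resolved FRET of cAMP.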

[15] = p53 small molecule agonists, cell-based qHTS assay (AID 1963582; active = well fitted activation curve with a large enough effect in the signal ratio in the repeat runs, not every such curve was filed as active; the % refers to the signal ratio)
Outline: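 16 h compound exposure (37 C) of p53 response element–bla cells, preceded by 5 h recovery at 37 C/5% CO2; read-out via LiveBLAzer B/G FRET substrate, 2 h RT, fluorescence intensity.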

[16] = target: 5-hydroxytryptamine receptor 2A (Homo sapiens) (UniProt P28223); assay: 5-hydroxytryptamine receptor 2A (HTR2A) small molecule agonists, cell-based qHTS assay (AID 1963587); also: nearly all actives have a fitted effect of over 30% in size
Outline: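 CHO cells stably expressing human HTR2A, plated 18 h, loaded with calcium dye 1 h at 37 C. Agonist mode: compounds added and intracellular calcium fluorescence recorded kinetically for 2 min at 1 sec intervals.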

[17] = target: Muscarinic acetylcholine receptor M1 (Homo sapiens) (UniProt P11229); assay: Cholinergic receptor muscarinic 1 (CHRM1) small molecule antagonists, cell-based qHTS assay (AID 1963588); also: nearly all actives have a fitted effect of over 40% in size
Outline: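 Compounds were tested at 15 concentrations in three independent runs. Dye-loaded CHRM1-CHO cells were exposed 5 min at room temperature before stimulation by acetylcholine added at 50nM. Intracellular calcium was read kinetically on FDSS for 3 min.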

[18] = target: Muscarinic acetylcholine receptor M1 (Homo sapiens) (UniProt P11229); assay: Cholinergic receptor muscarinic 1 (CHRM1) small molecule agonists, cell-based qHTS assay (AID 1963589); also: nearly all actives have a fitted effect of over 35% in size
Outline: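 Homogeneous fluorescence calcium flux, agonist mode. Human M1-expressing CHO cells; compound dosed at 15 concentrations, three independent runs; signal sampled every 1 sec.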

[19] = p53 small molecule agonists, cell-based qHTS assay with rat liver microsomes (AID 1963578)
Outline: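 Fluorescence from a beta-lactamase reporter under a p53 response element was measured after cells had been incubated 16 h at 37 C with test compound and rat liver microsomes plus NADPH (0.5 mg/mL final each).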

[20] = target: 5-hydroxytryptamine receptor 2A (Homo sapiens) (UniProt P28223); assay: 5-hydroxytryptamine receptor 2A (HTR2A) small molecule antagonists, cell-based qHTS assay (AID 1963586); also: nearly all actives have a fitted effect of over 45% in size
Outline: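 CHO cells stably expressing human HTR2A were plated for 18 h at 37 C, then loaded with calcium dye for 1 h. Compounds were preincubated 5 min at room temperature before DOI (4 nM solution) was added. Kinetic fluorescence was read for 3 min.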

Chain of KiSS-1 receptor (Homo sapiens) (Q969F8 whole entry, looked up): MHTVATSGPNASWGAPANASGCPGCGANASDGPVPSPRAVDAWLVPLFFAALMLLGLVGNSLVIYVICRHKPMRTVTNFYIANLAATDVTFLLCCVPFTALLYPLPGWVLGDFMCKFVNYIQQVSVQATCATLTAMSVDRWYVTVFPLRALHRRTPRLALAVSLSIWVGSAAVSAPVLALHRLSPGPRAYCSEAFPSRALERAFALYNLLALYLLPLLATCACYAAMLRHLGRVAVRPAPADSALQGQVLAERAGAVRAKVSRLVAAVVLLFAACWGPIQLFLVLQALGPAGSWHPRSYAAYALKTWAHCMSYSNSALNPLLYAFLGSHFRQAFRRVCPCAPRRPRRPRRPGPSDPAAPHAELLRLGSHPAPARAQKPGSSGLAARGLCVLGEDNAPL
Chain of D(2) dopamine receptor (Homo sapiens) (P14416 whole entry, looked up): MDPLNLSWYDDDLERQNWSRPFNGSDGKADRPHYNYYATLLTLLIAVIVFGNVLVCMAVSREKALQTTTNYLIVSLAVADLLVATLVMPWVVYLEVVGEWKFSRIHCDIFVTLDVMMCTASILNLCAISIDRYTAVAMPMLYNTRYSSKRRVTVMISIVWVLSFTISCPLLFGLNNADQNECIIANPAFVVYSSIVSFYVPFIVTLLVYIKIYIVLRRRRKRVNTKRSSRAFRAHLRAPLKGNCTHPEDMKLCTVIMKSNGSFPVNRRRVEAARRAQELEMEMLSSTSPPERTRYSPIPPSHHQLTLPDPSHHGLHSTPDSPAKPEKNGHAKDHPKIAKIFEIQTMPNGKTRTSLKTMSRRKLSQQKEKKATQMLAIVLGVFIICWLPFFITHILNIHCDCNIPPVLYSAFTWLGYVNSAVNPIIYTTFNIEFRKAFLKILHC
Chain of Muscarinic acetylcholine receptor M1 (Homo sapiens) (P11229 whole entry, looked up): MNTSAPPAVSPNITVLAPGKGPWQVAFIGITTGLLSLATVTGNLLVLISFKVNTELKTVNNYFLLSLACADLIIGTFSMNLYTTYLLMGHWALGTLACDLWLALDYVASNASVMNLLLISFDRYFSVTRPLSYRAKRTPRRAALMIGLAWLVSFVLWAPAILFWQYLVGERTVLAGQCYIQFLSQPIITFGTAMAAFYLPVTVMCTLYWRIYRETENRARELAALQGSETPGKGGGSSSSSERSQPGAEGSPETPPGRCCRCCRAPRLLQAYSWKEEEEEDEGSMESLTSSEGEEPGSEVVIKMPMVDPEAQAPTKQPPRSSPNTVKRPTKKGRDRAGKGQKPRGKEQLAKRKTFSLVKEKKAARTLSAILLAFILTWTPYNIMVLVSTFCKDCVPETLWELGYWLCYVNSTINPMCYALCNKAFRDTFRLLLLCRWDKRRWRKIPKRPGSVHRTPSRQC
Chain of Gonadotropin-releasing hormone receptor (Homo sapiens) (P30968 whole entry, looked up): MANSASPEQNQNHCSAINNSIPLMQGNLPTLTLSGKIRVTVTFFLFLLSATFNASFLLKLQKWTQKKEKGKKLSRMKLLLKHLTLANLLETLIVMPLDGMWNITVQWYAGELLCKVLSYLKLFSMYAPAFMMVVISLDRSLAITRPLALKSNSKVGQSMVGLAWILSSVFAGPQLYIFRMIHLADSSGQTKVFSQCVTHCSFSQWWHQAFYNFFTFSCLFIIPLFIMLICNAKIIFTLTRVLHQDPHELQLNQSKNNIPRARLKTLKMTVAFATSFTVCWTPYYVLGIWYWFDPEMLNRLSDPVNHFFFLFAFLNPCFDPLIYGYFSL
Chain of Beta-2 adrenergic receptor (Homo sapiens) (P07550 whole entry, looked up): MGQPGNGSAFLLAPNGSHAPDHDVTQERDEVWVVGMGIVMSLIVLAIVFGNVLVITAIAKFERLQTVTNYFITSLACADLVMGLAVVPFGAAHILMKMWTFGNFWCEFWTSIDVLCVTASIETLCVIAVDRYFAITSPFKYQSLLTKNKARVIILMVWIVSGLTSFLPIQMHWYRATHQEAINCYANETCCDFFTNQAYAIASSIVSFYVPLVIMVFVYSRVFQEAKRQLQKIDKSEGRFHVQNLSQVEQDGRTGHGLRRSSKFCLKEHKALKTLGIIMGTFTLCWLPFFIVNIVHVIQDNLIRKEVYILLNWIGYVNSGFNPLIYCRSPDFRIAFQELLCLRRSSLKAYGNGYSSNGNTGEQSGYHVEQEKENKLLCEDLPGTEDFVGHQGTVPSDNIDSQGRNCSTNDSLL
Chain of 5-hydroxytryptamine receptor 2A (Homo sapiens) (P28223 whole entry, looked up): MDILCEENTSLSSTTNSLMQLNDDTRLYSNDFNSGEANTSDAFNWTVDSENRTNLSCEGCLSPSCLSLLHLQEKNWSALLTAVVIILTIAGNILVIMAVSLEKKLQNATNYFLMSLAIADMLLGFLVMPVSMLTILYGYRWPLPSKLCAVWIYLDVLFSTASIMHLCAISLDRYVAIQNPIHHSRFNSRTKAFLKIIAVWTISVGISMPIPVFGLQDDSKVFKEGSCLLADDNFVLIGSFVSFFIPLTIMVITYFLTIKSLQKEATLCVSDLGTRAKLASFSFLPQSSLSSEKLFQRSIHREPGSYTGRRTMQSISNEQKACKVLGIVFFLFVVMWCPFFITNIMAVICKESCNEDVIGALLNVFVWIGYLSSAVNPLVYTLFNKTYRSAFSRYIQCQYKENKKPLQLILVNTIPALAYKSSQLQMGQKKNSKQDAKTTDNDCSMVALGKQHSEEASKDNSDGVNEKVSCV

SMILES	Potency [1]	Potency [2]	Potency [3]	Potency [4]	Potency [5]	Potency [6]	Potency [7]	Potency [8]	Potency [9]	Potency [10]	Potency [11]	Potency [12]	Potency [13]	Potency [14]	Potency [15]	Potency [16]	Potency [17]	Potency [18]	Potency [19]	Potency [20]
CC12CCC(CC1)C(C)(C)O2	inactive	inactive	inactive	inactive	inactive	inactive	inactive	inactive	inactive	inactive	inactive	inactive	inactive	inactive						
Oc1ccc(Cc2ccccc2O)cc1	inactive	inactive	inactive	inactive	inactive		36.8 µM (active) and inactive	inactive	inactive	inactive	inactive	inactive	inactive	inactive	inactive	inactive	inactive	inactive		
O=C1O[C@H]([C@H](O)CO)C(O)=C1O	inactive	inactive	inactive	inactive	inactive	inactive	inactive	inactive	inactive	inactive	inactive	inactive	inactive	inactive	inactive				inactive	
C=CCNCC=C	inactive	inactive	inactive	inactive	inactive	inactive	inactive	inactive	inactive	inactive	inactive	inactive	inactive	inactive	inactive	inactive	inactive	inactive	inactive	inactive
COc1ccc([N+](=O)[O-])cc1N	inactive	inactive	inactive	inactive	inactive	inactive		inactive	inactive	inactive	inactive	inactive	inactive	inactive	inactive	inactive	inactive			inactive
CCCCOC(=O)COc1ccc(Cl)cc1Cl	inactive	69.4 µM (active) and inactive	inactive	inactive	inactive	inactive	inactive	inactive	inactive	inactive	inactive	inactive	inactive	inactive		inactive		inactive		inactive
CCC(C)(C)C(=O)O[C@H]1C[C@@H](C)C=C2C=C[C@H](C)[C@H](CC[C@@H]3C[C@@H](O)CC(=O)O3)[C@H]21	inactive	inactive	inactive	inactive	inactive	inactive	inactive		inactive		inactive		inactive	19.3 µM (active) and inactive	inactive				inactive	
O=C(O)CC(O)C(=O)O (stereo not drawn)	inactive	inactive	inactive	inactive	inactive	inactive	inactive	inactive	inactive	inactive	inactive	inactive	inactive	inactive	inactive	inactive	inactive		inactive	inactive
